The panel holds about 83,000 compounds, 20% with a hit somewhere; the sample as a whole holds those more often.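 The endpoint reported here, percent growth, reads 100 for growth as untreated, 0 for no net growth and -100 for all cells dead.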 Values without a mark were called inactive. Calls of active or inactive are those of the source. Rule for the calls: active = growth percent below 10; inactive = the rest.
How the values were obtained:
Test in all cases: NCI-60 one-dose screen, 48 h (100 = growth as untreated, 0 = no growth, -100 = all killed)
Settings in all cases: 10 µM unless noted
[1] = tested on: NCI-H23 lung
[2] = tested on: NCI-H226 lung
[3] = tested on: NCI-H322M lung
[4] = tested on: HOP-62 NSCLC
[5] = tested on: NCI-H460 lung
[6] = tested on: HOP-92 NSCLC
[7] = tested on: NCI-H522 lung
[8] = tested on: A549/ATCC NSCLC
[9] = tested on: 786-0 renal
[10] = tested on: COLO 205 colon

Structure (SMILES)	growth [1]	growth [2]	growth [3]	growth [4]	growth [5]	growth [6]	growth [7]	growth [8]	growth [9]	growth [10]
COc1cc(-c2ncn(/C=C\C(=O)OC(C)C)n2)cc(C(F)(F)F)c1	17.5%	-47% (active)	0.838% (active)	-18.5% (active)	-31.7% (active)	7.61% (active)	-70.9% (active)	12.9%	9.65% (active)	-62.2% (active)
COc1cccc(-c2cc3c(O)cc(C#N)cc3[nH]2)c1	92.5%	101%	85.4%	108%	96.9%	113%	80.2%	94.6%	90.5%	115%
NC(=N\N=C/c1ccc(O)cc1)/C(N)=N\N=C/c1ccc(O)cc1	90.9%	101%	77.5%	79.3%	35.9%	79%	31.4%	52.5%	52.6%	124%
FC(F)(F)c1ccccc1-c1cn2c(ccc3ccccc32)n1	85.3%	77.5%	96.1%	60.4%	85.3%	79.9%	49%	80%	94.9%	102%
Cn1c(=O)cc(NC(=O)CN2CCN(c3cc4c(cc3F)c(=O)c(C(=O)O)cn4C3CC3)CC2)[nH]c1=O	99.9%	95.5%	102%	98.9%	105%	99.8%	91.7%	98.8%	102%	106%
O=c1cc(Cc2ccc([N+](=O)[O-])cc2)[nH]c(=O)[nH]1	99.2%	107%	112%	93.3%	109%	96.1%	90.5%	106%	98.9%	100%
NC(=O)CCCN1C/C(=C\c2ccccc2)C(=O)c2ccccc21	95.6%	86.4%	88.2%	88.8%	111%	84.4%	80.4%	95.1%	96.6%	105%
O=C(NCCNc1nccc(-n2ccc3cccnc32)n1)c1ccc(C(F)(F)F)cc1	105%	97.7%	107%	99.2%	102%	112%	100%	102%	103%	112%
O=C(NCc1cn(Cc2cccc(Oc3ccccc3)c2)nn1)c1cccnc1Nc1ccc(F)cc1	69.4%	88.5%	77.4%	59.3%	34.4%	114%	31.3%	59.5%	69.8%	70.7%
COc1cc(-c2nn(-c3cccc(NC(=O)c4cccc(C(F)(F)F)c4)c3)cc2-c2ccncc2)ccc1Cl	24.7%	36.2%	58.1%	22.9%	4.83% (active)	-5.59% (active)	-42.3% (active)	7.4% (active)	29.8%	7.11% (active)
Cc1cc(C(C)(C)C)ccc1S	108%	96.3%	95.9%	96.2%	114%	86.3%	85.8%	111%	99.9%	116%
CN1C=CN(Cc2ccc(-c3ccccn3)nc2)[CH-]1.CN1C=CN(Cc2ccc(-c3ccccn3)nc2)[CH-]1.[Au+3]	36.3%	66.7%	-3% (active)	61.6%	21.3%	66.6%	34.2%	45.2%	52.8%	28.4%
NC1N=C(SCC(=O)N2CCN(c3cc4c(cc3F)c(=O)c(C(=O)O)cn4C3CC3)CC2)NC(=O)/C1=C/c1ccc(Cl)cc1 (stereo not given)	103%	106%	107%	103%	110%	114%	94.7%	103%	103%	115%
COc1cc(/C=C/C(=O)N2CCN(C(=O)/C=C/c3cc(OC)c(OC)c(OC)c3)CC2)cc(OC)c1OC	104%	100%	113%	102%	104%	99.7%	87.5%	105%	96.8%	109%
S=C(S)NCCc1c[nH]c2ccccc12	99%	66.5%	99.9%	106%	103%	99.2%	79.8%	99.4%	100%	125%
Cn1ccc(Nc2nccc(Oc3ccc(C(=O)Nc4cccc(F)c4)c(Cl)c3)n2)c1	67.3%	68%	48.4%	100%	106%	76.4%	43.1%	97.2%	79.8%	105%
COC(=O)c1nc(-c2ccccc2)oc1S(=O)(=O)N1CCN(c2cccc(Cl)c2)CC1	97.4%	93.9%	86.7%	83%	82.2%	48.2%	53.9%	88.7%	57%	82.5%
COc1ccc2c(c1)[nH]c(=O)c1c3cc(C)c(C)cc3cn21	51.4%	37%	-25.1% (active)	-27.8% (active)	-16.4% (active)	-41.7% (active)	-55.8% (active)	-4.9% (active)	30.9%	-48% (active)
CCN1C(=O)N(CC)C2C1NN=c1s/c(=C\c3cccnc3)c(=O)n12 (stereo not given)	44.5%	49.7%	47.3%	53.4%	7.97% (active)	101%	8.92% (active)	27%	41.7%	12.3%
CSc1nc2c(c(=O)[nH]1)C(c1ccc(C)cc1)C=C(C(=O)O)N2 (stereo not given)	98.9%	104%	101%	107%	106%	122%	108%	106%	104%	126%
COc1ccc(C2=C(c3cc(OC)c(OC)c(OC)c3)C(=O)CC2)cc1	14.2%	46.5%	47.8%	38.1%	0.331% (active)	40%	-35.5% (active)	24.7%	28.9%	-27.9% (active)
Cc1nn(-c2ccc(Cl)cc2)c2ncnc(N/N=C/c3cccc([N+](=O)[O-])c3)c12	94.3%	104%	96.4%	107%	77.8%	20.4%	103%	104%	96.4%	95.3%
CC(=O)Oc1cccc(S(=O)(=O)n2cc(C(=O)C(=O)Nc3ccncc3)c3ccccc32)c1	62.6%	73.6%	92.3%	87.2%	82.1%	70.5%	63.9%	72.7%	91.2%	100%
CC(C)(C)OC(=O)NCCc1ccc(N=C=S)cc1	81.4%	99.1%	86.9%	70.1%	82.2%	39.4%	16.1%	77.4%	80%	72.4%
O=C1c2c(c3c4ccccc4n(CCCCCCBr)c3c3[nH]c4ccccc4c23)C(=O)N1O	-0.173% (active)	70.5%	14.8%	8.33% (active)	5.88% (active)	-13.6% (active)	-7.94% (active)	6.36% (active)	17.3%	62.4%
CN(C[C@H]1Cc2c(cccc2N2CCN(Cc3ccccn3)CC2)CN1)[C@H]1CCCc2cccnc21	62.4%	56.9%	65.3%	39.1%	28.1%	73.2%	95.5%	40.3%	68.5%	69.6%
O=c1cc/c(=N\Nc2ccccc2)c(=O)/c1=N/Nc1ccccc1	93.9%	108%	93.7%	84.8%	95.7%	-1.02% (active)	110%	123%	112%	137%

Source: PubChem BioAssay (NCI)
